From the OligoGym collection

Target: LRRC14
Assay: pooled miR-30 sensor sort-seq; sequence = guide strand
Conditions: shRNA
Also: reference of the scale not given here.

Sequence | sensor-assay potency score (higher = more potent)
TAGCGGAAGTTGTCCTCGCCAT | -0.494
TACCACTGTCTTCTTGTCCATG | -0.472
TTGAGGTGGGCAGCATGTGGGC | -1.24
TACGGCAGCAGTACAGTCCCAC | -0.572
TTGTCCTCGCCATCCACGGAGG | -1.48
ATGCACATAGTGGAGCCGCAGG | -1.72
TCACGCAGACAGGTGAAGCGGC | -0.746
TTGTCCATGAAGGCCACCTTGA | -1.21
TAGCAGTCCACAGGGAAGGGGT | -0.698
TGGCACTGCAGCACCTGCCGTG | -0.778
TTCCACACCATCATCCAAGAGG | -1.09
TTGAAGCGCAGGTCCACGCGGC | -0.0617
